Data from PubChem BioAssay (NCATS).
Results filed as inconclusive are left out. A call without a number means that no potency is given here. Calls of active or inactive are those of the source. The call rests on the fitted dose curve; in most records, active means well fitted inhibition curve with a large enough effect; inconclusive means small, poorly fitted or top-dose-only effect; inactive means flat fitted curve, though single readings scatter.

Each compound was assayed on Zika virus NS2B-NS3 protease (assay: Primary screen GU AMC qHTS for Zika virus inhibitors (AID 1347154; further: nearly all actives have a fitted effect of over 70% in size)). Conditions: Zika NS2B-NS3 unlinked protease, AMC fluorogenic substrate; series mostly up to 54.1 µM.
Procedure, shortened: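 Unlinked Zika NS2B hydrophilic domain–NS3 protease complex at 25 nM in 10 mM Tris-HCl pH 8.0, 0.01% Tween 20, with an AMC peptide substrate. Fluorescence change (340/450 nm) over 15 min at room temperature, normalized to controls, fitted to 4-parameter Hill.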
Potency means the concentration at half of the fitted maximal effect.

SMILES | Potency
O=c1[nH]c(-c2ccc(C(F)(F)F)cc2)nc2c1CSCC2 | inactive
Cc1n[nH]c(C)c1Cc1sc2c(c1C(=O)N1C[C@H](O)CO1)c(=O)n(C)c(=O)n2CC(C)C | inactive
Cc1cc(Nc2nc(N[C@@H](C)c3ncc(F)cn3)ncc2Cl)n[nH]1 | inactive
C[C@H](NC(=O)Cc1cc(F)cc(F)c1)C(=O)N[C@@H]1C(=O)N(C)c2ccccc2-c2ccccc21 | inactive
O=C1CCCC2=C1C(c1[nH]ncc1Cl)N=C(Nc1nc3ccccc3o1)N2 (stereo not given) | inactive
CN(C)C(=O)c1ccc(S(=O)(=O)c2ccc(NC(=O)[C@@](C)(O)C(F)(F)F)c(Cl)c2)cc1 | inactive
CN(C)c1ccc(Nc2nc(N)n(C(=O)c3c(F)cccc3F)n2)cc1 | inactive
O=C(Nc1cccnc1)N1CCC(Cc2cccc(Oc3ccc(C(F)(F)F)cn3)c2)CC1 | inactive
Cc1ccnc(NS(=O)(=O)c2ccc(NC(=O)Nc3ccc(S(=O)(=O)Nc4nccc(C)n4)cc3)cc2)n1 | 24.1 µM (active)
CNC(=O)c1ccc(C)c(-n2c(C)cc(OCc3ccc(F)cc3F)c(Br)c2=O)c1 | inactive
Cc1csc(NC(=O)c2sc3nc4c(c(C(F)(F)F)c3c2N)CCC4)n1 | inactive
COc1ccc(CCN2CCN(CCCc3ccccc3)CC2)cc1OC | inactive
COc1ccccc1[C@H](c1cccc2ccccc12)[C@@](C)(C#N)C(=O)N1CCC(c2cccc(C(F)(F)F)c2)CC1 | inactive
N#CC[C@H](C1CCCC1)n1cc(-c2ncnc3[nH]ccc23)cn1 | 24.1 µM (active)
C[C@@H]1CN(Cc2ccc(F)cc2)[C@@H](C)CN1C(=O)c1cc2c(C(=O)C(=O)N(C)C)cn(C)c2cc1Cl | inactive
